Source: PubChem BioAssay AID1240 (Sanford-Burnham Center for Chemical Genomics, 2008)
About 800 (1.6%) of roughly 50,000 compounds showed an effect of 50% or more. The full list was thinned out, with strong results kept by preference.

Target: Bcl-2-like protein 10 (Homo sapiens) (UniProt Q9HD36)
Test: Phenotype converters, Bcl-B/TR3 peptide binding displacement, primary biochemical FP (AID 1240);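 note: 0% = Bcl-B with tracer peptide and DMSO and 100% = tracer peptide lacking Bcl-B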
Settings: GST-Bcl-B / FITC-TR3 peptide fluorescence polarization; stronger effect = higher value; compound at 3.75 mg/L

Sequence of Bcl-2-like protein 10 (Homo sapiens) (Q9HD36 whole entry, looked up): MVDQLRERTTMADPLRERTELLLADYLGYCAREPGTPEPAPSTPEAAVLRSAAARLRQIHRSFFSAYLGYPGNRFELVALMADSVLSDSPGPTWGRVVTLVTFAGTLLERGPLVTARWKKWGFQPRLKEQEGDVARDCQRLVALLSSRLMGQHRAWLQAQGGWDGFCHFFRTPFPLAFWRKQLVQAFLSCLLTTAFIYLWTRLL

Compound	displacement
Cc1cc(C=C2C(=O)NC(=O)NC2=O)c(C)n1C1CCCCC1	124%
O=Cc1cn(Cc2ccc(Br)cc2)c2ccccc12	0.2%
Cc1ccc(/C=C2/C(=O)NC(=O)N(c3ccc(Cl)cc3)C2=O)o1	36.2%
COc1ccc(C=C2C(=O)NC(=S)NC2=O)cc1OCc1ccccc1Cl	8.2%
CN1C(=O)NC(=O)/C(=C\c2cc3c(cc2Cl)OCO3)C1=O	0.4%
O=[N+]([O-])N=C1NC(OCc2ccccc2)C(OCc2ccccc2)N1 (stereo unspecified)	1.4%
COc1ccc(N2C(=O)NC(=O)/C(=C/c3ccc(SC)cc3)C2=O)cc1	-9.4%
Cc1ccc(-c2nc3ccccc3c(=O)n2-c2nccs2)cc1	-0.6%
Clc1ccccc1CNCCc1c[nH]c2ccccc12	2%
O=C1NC(=O)C(=Cc2ccc(N3CCOCC3)cc2)C(=O)N1	78.9%
COc1ccccc1-n1c(/C=C/c2ccc(O)cc2)nc2ccccc2c1=O	119%
COc1ccc(N2C(=O)NC(=O)/C(=C/c3ccc(-c4cccc(Cl)c4)o3)C2=O)cc1	69%
COc1cc(OC)c(OC)cc1CN1CCN(C(=O)COc2ccccc2)CC1	-13.1%
O=c1c2ccccc2[nH]c(=S)n1-c1ccccc1	-9.7%
Cc1ccc(-n2c(/C=C/c3ccc(O)c(O)c3)nc3ccccc3c2=O)cc1	54.7%
COc1cccc(-n2c(/C=C/c3ccc(O)c(O)c3)nc3ccccc3c2=O)c1	27.7%
Cc1cc([N+](=O)[O-])ccc1-c1ccc(/C=C2/C(=O)NC(=O)N(C)C2=O)o1	11.4%
CN1C(=O)NC(=O)/C(=C/c2cn(C)c3ccccc23)C1=O	108%
COc1cccc(-n2c(/C=C/c3ccco3)nc3ccccc3c2=O)c1	106%
O=c1[nH]c(=O)n(Cc2ccccc2)c(O)c1C=C1C=Nc2ccccc21	8.6%
CCn1cc(C=C2C(=O)NC(=O)NC2=O)c2ccccc21	12.6%
O=C1NC(=O)N(c2ccc(Cl)cc2)C(=O)/C1=C\c1cc(Br)cc(Cl)c1O	4.8%

Compound	displacement
CCn1cc(C=C2C(=O)NC(=S)NC2=O)c2ccccc21	136%
CN1C(=O)NC(=O)/C(=C/c2ccc(-c3ccc([N+](=O)[O-])cc3Br)o2)C1=O	-9.1%
CN1C(=O)NC(=O)/C(=C/c2ccc(-c3ccc([N+](=O)[O-])cc3)o2)C1=O	3.6%
Cc1cc(/C=C2\C(=O)NC(=S)N(c3ccccc3F)C2=O)c(C)n1C	14.1%
Cn1cc(/C=C2\C(=O)NC(=O)N(Cc3ccccc3)C2=O)c2ccccc21	99.3%
CN1C(=O)C(=Cc2cccc(OCCOc3ccc([N+](=O)[O-])cc3)c2)C(=O)N(C)C1=O	6.4%
COc1ccccc1OCCn1cc(C=C2C(=O)NC(=O)NC2=O)c2ccccc21	38.7%
COc1ccc(-c2ccc(C=C3C(=O)NC(=S)NC3=O)o2)c([N+](=O)[O-])c1	34.1%
Cc1cc(C=C2C(=O)NC(=O)NC2=O)c(C)n1-c1ccc(N(C)C)cc1	0.1%
COc1cc(C=C2C(=O)N(C)C(=O)N(C)C2=O)ccc1OCCOc1ccccc1	54.3%
O=C(CNS(=O)(=O)c1ccccc1)Nc1ccc(Br)cc1C(=O)c1ccccc1	12%
Cc1cc(/C=C2/C(=O)NC(=O)N(C)C2=O)c(C)n1-c1ccccc1	49.3%
CC(C(=O)c1ccc(Cl)cc1Cl)n1cncn1 (stereo unspecified)	-2.3%
CN(C)c1ccc(/C=C2\C(=O)NC(=O)N(c3ccccc3Cl)C2=O)cc1	9.7%
O=C(Cn1c[n+]([N-][N+](=O)[O-])cn1)Nc1ccc(NC(=O)Cn2c[n+]([N-][N+](=O)[O-])cn2)cc1	59.6%
Cc1ccc(N2C(=O)NC(=O)/C(=C\c3ccc(-c4ccc(Cl)c(C(=O)O)c4)o3)C2=O)cc1	6.3%
O=Cc1cn(Cc2cccc3ccccc23)c2ccccc12	-2.4%
O=C1NC(=S)NC(=O)C1=Cc1ccc(-c2cc(Cl)c([N+](=O)[O-])cc2Cl)o1	19.3%
CCOc1ccc(N2C(=O)NC(=O)/C(=C\c3ccc(C)o3)C2=O)cc1	11.6%
COc1ccc(-n2c(/C=C/c3ccco3)nc3ccccc3c2=O)cc1	-27.1%
O=C1c2ccccc2NC(c2ccccc2F)N1c1ccccc1 (stereo unspecified)	-0.3%
O=C1C(=Cc2ccc(-c3ccccc3[N+](=O)[O-])o2)C(=O)N(c2ccccc2)C(=S)N1c1ccccc1	16.4%

Compound	displacement
O=C1NC(=O)C(=Cc2ccc(-c3cc([N+](=O)[O-])ccc3O)o2)C(=O)N1	109%
O=C1NC(=O)C(=Cc2ccccc2)C(=O)N1	-4.2%
O=c1c2ccccc2nc(-c2cccs2)n1-c1ccccn1	19.3%
Cc1cc(C=C2C(=O)NC(=S)NC2=O)c(C)n1C	6.6%
O=C(N/N=C1/CN2CCC1CC2)c1ccc(O)cc1	17.8%
O=C1NC(=O)C(=Cc2ccc3c(c2)OCO3)C(=O)N1	0.3%
Cc1ccc(N2C(=O)CC(=O)NC2=S)cc1	5.6%
CN1C(=O)NC(=O)/C(=C/c2ccc(-c3ccccc3[N+](=O)[O-])o2)C1=O	35.6%
O=C1Nc2ccccc2/C1=C/c1nc2ccc(I)cc2c(=O)n1-c1ccccc1	4.5%
C=CCN1C(=O)NC(=O)/C(=C/c2ccc(-c3cc([N+](=O)[O-])ccc3Cl)o2)C1=O	84.3%
O=C1NC(=S)N(c2ccc(Br)cc2)C(=O)/C1=C/c1ccc(-c2ccccc2C(=O)O)o1	19.2%
CCc1ccc(/C=C2/C(=O)NC(=O)N(c3ccc(OC)cc3)C2=O)cc1	-18.1%
CN1C(=O)NC(=O)/C(=C/c2ccc(I)o2)C1=O	9.2%
O=C1NC(=O)N(c2ccccc2Cl)C(=O)C1=Cc1ccccc1	12.8%
CN=C(C)c1c(O)n(C)c(=S)n(C)c1=O	8.8%
COc1ccc(CN2CCN(C(=O)Cc3ccccc3)CC2)cc1Br	-10%
O=c1oc2ccccc2c2c1C(c1ccc(Cl)cc1)c1c(c3ccccc3oc1=O)O2	10.3%
O=C1NC(=O)N(c2cccc(Br)c2)C(=O)/C1=C/c1ccco1	5.2%
CN1C(=O)NC(=O)/C(=C\c2ccc([N+](=O)[O-])o2)C1=O	17.3%
COc1cccc(N2C(=O)CC(=O)NC2=O)c1	-8.2%
O=C1NC(=O)N(c2cccc(Br)c2)C(=O)/C1=C/c1ccc(-c2ccc(C(=O)O)cc2)o1	-56.7%
Cc1nc2ccc(I)cc2c(=O)n1-c1ccc([N+](=O)[O-])cc1Cl	13%

Compound	displacement
COC(=O)COc1ccc(/C=C2\C(=O)NC(=S)N(c3ccc(C)cc3)C2=O)cc1OC	-13.5%
Cc1cc(C)cc(-n2c(C)cc(C=C3C(=O)NC(=O)NC3=O)c2C)c1	13.1%
O=C(Nc1ccc(Cl)c(-c2nc3ncccc3o2)c1)c1cccc(OCc2ccccc2)c1	-2.6%
O=[N+]([O-])c1ccc(CCNC2CCCCC2)cc1	3.9%
COC(=O)C1C2C(=O)N(c3ccc([N+](=O)[O-])cc3)C(=O)C12c1ccc(C)cc1 (stereo unspecified)	-32.2%
CCNc1cc2oc(=O)cc(C(F)(F)F)c2cc1C	105%
O=c1c2ccccc2nc(-c2ccccc2F)n1-c1cccc(Cl)c1	-2.3%
Cc1cc(C=C2C(=O)NC(=S)NC2=O)c(C)n1-c1ccccc1	104%
Cc1cc(-c2ccc(C=C3C(=O)NC(=O)NC3=O)o2)ccc1[N+](=O)[O-]	13.1%
COc1ccc(C=C2C(=O)NC(=O)NC2=O)cc1OCc1ccc(Cl)cc1Cl	150%
COc1ccccc1CN1CCN(Cc2ccccc2F)CC1	-5.2%
Cc1ccc(-n2c(/C=C3/C(=O)Nc4ccc(Br)cc43)nc3ccccc3c2=O)cc1	4.3%
COc1ccc(N2C(=O)NC(=O)/C(=C/c3cc4c(cc3Cl)OCO4)C2=O)cc1	81.5%
CN1C(=O)NC(=O)/C(=C/c2ccc(-c3cccc([N+](=O)[O-])c3)o2)C1=O	-20.5%
Cc1ccc(-n2c(C)cc(/C=C3/C(=O)NC(=O)N(C)C3=O)c2C)cc1	-10.4%
C=CCc1cc(/C=C2\C(=O)NC(=O)N(c3cc(C)cc(C)c3)C2=O)cc(OC)c1O	-5.3%
CCOc1ccc(N2C(=O)/C(=C/c3cc(Cl)ccc3O)C(=O)NC2=S)cc1	0.4%
C=CCOc1ccc(/C=C2\C(=O)NC(=O)N(CC=C)C2=O)cc1OC	10.9%
COc1cccc(CN2CCNCC2)c1OC	15.6%
COc1ccc(OC)c(N2C(=O)CC(=O)NC2=O)c1	-5.1%
CN1C(=O)C(=Cc2cn(Cc3ccc(F)cc3)c3ccccc23)C(=O)N(C)C1=O	138%
CCc1ccccc1N1C(=O)NC(=O)/C(=C\c2cc(C)n(C)c2C)C1=O	87.7%

Compound	displacement
CCOC(=O)c1ccc2c(c1)n(Cc1ccccc1)c(C)[n+]2CC	-14.9%
Cc1ccc(N2C(=O)NC(=O)/C(=C\C=C\c3ccccc3)C2=O)cc1	21.4%
COc1ccc(N2C(=O)NC(=O)/C(=C/c3cn(CC(=O)Nc4ccccc4)c4ccccc34)C2=O)cc1	88.8%
CCOc1cc(C)cc2oc(=O)c3c(c12)CCC3	-1.5%
COc1ccccc1-n1c(/C=C/c2ccco2)nc2ccccc2c1=O	-36%
O=[N+]([O-])c1ccc(CNCCc2cccc(F)c2)cc1	2.2%
O=C1NC(=S)NC(=O)C1=Cc1ccc(-c2ccc([N+](=O)[O-])cc2Br)o1	29%
Cc1cc(C)cc(N2C(=O)NC(=O)/C(=C\C=C\c3ccccc3)C2=O)c1	42.9%
O=C(Cn1c[n+]([N-][N+](=O)[O-])cn1)N1CCN(C(=O)Cn2c[n+]([N-][N+](=O)[O-])cn2)CC1	15%
CSc1nc2ccccc2c(=O)n1-c1cccc(C)c1	-6.2%
COc1ccccc1-n1c(/C=C/c2ccc(O)c(O)c2)nc2ccccc2c1=O	-24.6%
CN1C(=O)NC(=O)/C(=C\c2ccc(C(=O)O)cc2)C1=O	1.8%
O=C(Cc1ccccc1)N1CCN(Cc2cccnc2)CC1	9.9%
O=C1NC(=O)N(Cc2ccccc2)C(=O)/C1=C\C=C\c1ccco1	11.3%
Cc1ccccc1-n1c(CN2C(=O)c3ccccc3C2=O)nc2ccccc2c1=O	-9.6%
CCC1CN(C)CCC1(O)c1ccccc1 (stereo unspecified)	-6.1%
CCCCn1c(=O)c(C(=O)Nc2ccc(I)cc2)c(O)c2ccccc21	7.1%
Cc1cc(/C=C2\C(=O)NC(=O)N(C)C2=O)c(C)n1-c1ccc2c(c1)OCO2	107%
